# Test results taken from the OligoGym collection.
# Molecular target: AWAT2
# Test: pooled miR-30 sensor sort-seq; sequence = guide strand
# Settings: shRNA
# Further: reference of the scale not given here.
row,Sequence,sensor-assay potency score (higher = more potent)
1,TTAGCCACGATCTCCTGGCTTG,-0.416
2,TAGACATTACATATTCTCTGAG,0.0457
3,ATATTTAGCCACGATCTCCTGG,-0.175
4,TTCTTGGGACTATCTCACCAGT,-1.17
5,ATAATCGCTGTAGTGTTTCCAC,-0.0859
6,TTGAGAGGGAAATAATCGCTGT,-0.0931
7,TATTTAGCCACGATCTCCTGGC,-0.00517
8,TAAGAATAAGCACAGTGACAGG,-1.65
9,TGAGATACCAAACTTGGTCTTA,-0.0616
10,TCTTGGTGAAGCCACGTCCATA,-1.6
11,ATAAGCACAGTGACAGGCCAGT,-0.973
12,TTGACAGCAATCACAGTGGTTG,-0.667

# Molecular target: B3GNT9
# Test: as above
# Settings: shRNA
row,Sequence,sensor-assay potency score (higher = more potent)
1,TTAATGAGCAGTGGAAACCGCC,-0.997
2,TTAGGTTAAAAAAGGTGTCGTC,-0.179
3,TAGAAAGTGGATCTCCTTGAGC,-0.561
4,AAGTGGATCTCCTTGAGCGTTA,-0.755
5,TCGGGGATGTAGTACTTGCTAG,-1.49
6,TTCACGAACACATCTGCGTCGC,0.331
7,TCGGGTAACTGGAACGCGCGGG,-0.607
8,AAAAACGAAGCGCACGTCGGGG,-1.1
9,AATTACGTCACCAGCAAGCAGG,-1.35
10,TGCACTACAACCAGCTCACGGT,-0.863
11,TAGTACTTGCTAGCCCGCGTGC,-1.22
12,TGTAGTACTTGCTAGCCCGCGT,-0.0178

# Molecular target: BABAM1
# Test: as above
# Settings: shRNA
row,Sequence,sensor-assay potency score (higher = more potent)
1,TATCCTTCCAACTCATCTCCTC,0.00157
2,TTGGCAGTGACATTTCCTCTGA,-0.685
3,TTCTGGGAGACATTGAGGGCGT,-0.794
4,ATCGTCTGCACGTTCTCTGTGA,-0.356
5,TCGATCTTGTGTTTTGTCCGCA,0.0335
6,TTCTCTGGACAGTTGACCCTTG,0.0913
7,AAACTCGTGGCTTTTGTCGATC,-1.23
8,TTTGTCCGCACGAACATCTCAA,-0.413
9,TTATCCATGACAAACTAGGAGT,-0.739
10,AAACATATCCTTCCAACTCATC,-1.73
11,TTTCTCTGGACAGTTGACCCTT,0.0375

# Molecular target: BARX2
# Test: as above
# Settings: shRNA
row,Sequence,sensor-assay potency score (higher = more potent)
1,TCAGCTTCAATCTCTTCTGATG,-1.18
2,TTTAAGAACCATTTTCTTCCAT,0.594
3,TAATCGCAGGTCTCCTTGGAGA,-1.07
4,TGCTTCACAGAGCTCCTCCTGC,-0.821
